MazEF act: activators of E. coli MazEF toxin-antitoxin RNase, primary screen, biochemical, fluorescence, uHTS; 350,000 tested, 0.32% active; activation, % at 20 µM; Endoribonuclease toxin MazF (Escherichia coli (strain K12)), P0AE70; FAM/BHQ RNA-DNA oligo cleavage fluorescence, 5 h; AID 504720, 2011; in the data active = activation above about 50%
Target sequence (P0AE70 whole entry, looked up): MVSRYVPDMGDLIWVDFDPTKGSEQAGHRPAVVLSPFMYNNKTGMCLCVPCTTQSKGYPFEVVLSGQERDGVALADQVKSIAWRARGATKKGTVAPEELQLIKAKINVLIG
GDH-TPI inh: GDH-TPI coupling enzyme inhibitors, primary screen, artefact control for M. tuberculosis FBA inhibitor project, biochemical, absorbance, full deck | 360,000 tested, 1.2% active | inhibition, % at 4.8 µM | GDH-TPI coupled enzyme counterscreen, NADH absorbance;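 also: 0% = DMSO wells and 100% = wells lacking the enzyme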
FBA Mtb inh: Mtb FBA enzyme inhibitors, primary screen, biochemical, fluorescence, strain H37Rv; Fructose-bisphosphate aldolase (Mycobacterium tuberculosis (strain ATCC 25618 / H37Rv)), …; purified M. tuberculosis FBA, fluorescence read-out; inhibition, % at 1 µM; 360,000 tested, 2.3% active; in the data active = inhibition above about 27%;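 also: 0% = vehicle and 100% = reference inhibitor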
Target sequence (P9WQA3 whole entry, looked up): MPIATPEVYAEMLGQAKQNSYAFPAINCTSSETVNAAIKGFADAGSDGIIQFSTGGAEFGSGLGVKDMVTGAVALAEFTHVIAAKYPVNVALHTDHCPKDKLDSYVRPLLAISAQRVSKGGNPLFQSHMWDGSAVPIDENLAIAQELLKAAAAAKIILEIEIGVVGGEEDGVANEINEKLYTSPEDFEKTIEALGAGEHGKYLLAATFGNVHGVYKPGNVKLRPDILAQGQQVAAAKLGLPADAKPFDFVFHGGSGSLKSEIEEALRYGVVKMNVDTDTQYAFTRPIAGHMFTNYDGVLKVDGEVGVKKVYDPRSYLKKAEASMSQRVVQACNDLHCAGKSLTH
Mtb bLac sens: beta-lactam sensitization of Mtb H37Rv, H37Rv; M. tuberculosis H37Rv growth with meropenem, percent inhibition; inhibition, % at 25 µM; 330,000 tested, 0.27% active; call rule not given here;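 also: growth measured after seven days incubation then overnight dye step; 0% = bacteria only wells and 100% = bacteria with antibiotic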
CCHF vOTU inh: CCHFV vOTU protease inhibitors, primary screen, biochemical, Pep-AMC substrate, fluorescence; AID 651958, 2012; inhibition, % at 11.5 µM; Crimean-Congo hemorrhagic fever virus L polyprotein viral ovarian tumor (vOTU) protease …; 370,000 tested, 0.55% active; also: 0% = vehicle wells with enzyme and 100% = no enzyme wells
* hit, by the source's call; ? = inconclusive; . = no result shown; + = active, no number. Hits are enriched below; roughly 4% of the tested compounds scored in any of these assays. Rule as the data show it, unless noted: active = inhibition above about 30%; inactive = the rest.

SMILES	MazEF act	GDH-TPI inh	FBA Mtb inh	Mtb bLac sens	CCHF vOTU inh
O=C(NNC1=Nc2ccccc2SC1)c1ccc(Cl)cc1	-5	38*	-1	96	-6
Clc1ccc2nc(-c3ccccc3)cn2c1	4	5	5	-2	-4
Cc1cc(C)nc(NC(=O)/C=C/c2cccs2)c1	-1	47*	-4	5	20
COc1ccc([C@H](C#Cc2ccccc2)CC(=O)O)cc1OC1CCCC1	.	.	.	.	4
CN(C(=O)CN1C(=O)S/C(=C\c2ccc(Cl)cc2)C1=O)C1CCS(=O)(=O)C1 (stereo not given)	5	38*	5	4	-11
COc1ccccc1C(=O)Nc1nnc(-c2ccco2)s1	-2	33*	1	18	-17
CCOC(=O)Nc1sc(NS(=O)(=O)c2ccccc2)nc1C	4	5	2	-1	-6
CCCCNC(=O)NC1CCN(CC(=O)Nc2ccc3c(c2)OCCO3)CC1	.	.	.	.	4
O=C(/C=C/[C@H]1O[C@@H](n2cnc3c(NC(=O)c4ccccc4)ncnc32)[C@H](O)[C@@H]1O)NCCc1ccc(F)cc1	.	.	0	.	16
O=C(NCc1ccc(F)c(F)c1)C1CCCN(c2nc3ccccc3o2)C1 (stereo not given)	.	.	.	.	11
CCOC(=O)/C(=N\Nc1ccccc1)S(=O)(=O)c1ccccc1	5	31*	-2	-10	4
COC(=O)C1CN(CCc2ccccc2)CCS(=O)(=O)N1Cc1ccccc1F (stereo not given)	.	.	.	.	1
O=C(CSc1nc2ccccc2nc1N1CCCCC1)N1CCN(S(=O)(=O)c2cc(Cl)ccc2Cl)CC1	.	.	.	.	4
COCOc1cc(O)c2c(=O)c(OCOC)c(-c3ccc(OCOC)c(OCOC)c3)oc2c1	-1	7	-1	-3	17
O=C(CCN1C(=O)/C(=C/c2cccs2)SC1=S)Nc1ccc(O)cc1	31	3	-5	3	11
CC1(C)Oc2ccc3ccc(=O)oc3c2C(N2CCCCC2)C1O (stereo not given)	5	-3	6	-3	-10
O=[N+]([O-])c1ccc(N/N=C/c2ccccc2)c(F)c1	234*	12	-8	7	13
CCOc1ccc(C2=CS/C(=C(\C#N)c3nnc4n3CCCCC4)N2CC)cc1	-2	32*	-1	3	7
O=S1(=O)c2ccccc2-c2c(nnn2CC2CCCCC2)CN1C1CC1	.	.	.	.	-1
O=C1c2ccccc2C(Nc2ccc(S(=O)(=O)N3CCCCCC3)cc2)N1c1ccccn1 (stereo not given)	94*	4	1	-5	2
Nc1ccn(CC(=O)NCCNc2ccc([N+](=O)[O-])cn2)c(=O)n1	-2	33*	3	-2	-2
CC(C)c1ccc(NC(=S)N2CCCC2)cc1	-1	0	10	-3	11
Cc1cccc(-n2c3nc(=O)[nH]c(=O)c-3cc3c(C)nn(-c4ccccc4)c32)c1C	2	12	+	1	-212
COCCN(Cc1ccc(OC)cc1)c1c(C)nc2ccc(C(=O)NCCc3c[nH]c4ccccc34)cn12	.	11	0	.	0
O=c1oc2cc(O)ccc2cc1-c1nc2ccccc2o1	.	.	+	.	-402
SMILES	MazEF act	GDH-TPI inh	FBA Mtb inh	Mtb bLac sens	CCHF vOTU inh
COc1ccc(-c2coc3c(C(=O)NCc4ccco4)cccc23)c(C)c1	.	0	-1	.	0
Cc1cccc(/C=C\c2nc3ccccc3c(=O)[nH]2)c1	-2	31*	-3	1	5
Cc1c(C(=O)N2CCCC2)sc(NC(=O)c2ccco2)c1C#N	-6	31*	-3	-3	3
COc1cc2c[n+](C)c3c4ccccc4ccc3c2cc1OC	3	20	120*	.	-94
CCOC(=O)C1=NOC(C(C)=O)(C(=O)Nc2cc(C)cc(C)c2)C1 (stereo not given)	.	.	.	.	-4
Cc1cccc(Nc2nc(N)c([N+](=O)[O-])c(N3CCN(C)CC3)n2)c1	-4	33*	-2	5	2
Cc1nc(=S)c2ccccc2[nH]1	-2	31*	-5	4	18
COc1ccc(OCCn2cc(/C=C(\C#N)C(=O)NCc3ccco3)c3ccccc32)cc1	9	13	2	-3	-23
CC(C)N1CC2=C(OC(N)=C(C#N)C2c2cccnc2)/C(=C/c2cccnc2)C1 (stereo not given)	64*	10	5	?	-9
CS(=O)(=O)Nc1ccc(C(=O)CC(=O)Nc2ccc([N+](=O)[O-])cc2)cc1	13	77*	1	2	17
COc1ccc(N2CCN(CCNC(=O)c3c(C)cc(=O)oc3C)CC2)cc1	-7	40*	2	2	-2
CCOc1ccc(C2C3=C(CC(C)(C)CC3=O)N(CC(=O)O)C3=C2C(=O)CC(C)(C)C3)cc1OCC	5	7	0	-6	-4
Cc1cccc(NC(=O)c2ccc3[nH]c(=O)c(=O)[nH]c3c2)n1	6	32*	6	6	10
C=CCn1c(COc2ccccc2)nnc1SCC(=O)c1ccc(OC)cc1	.	.	.	.	11
N#Cc1nc(-c2ccccc2F)oc1NCc1ccccc1	0	15	142*	26	-35
Cc1ccc(CNC(=O)c2ccccc2N(C)S(C)(=O)=O)cc1	-14	9	3	-3	5
C=CCn1c2ccccc2c(=O)c2cc(C#Cc3ccccn3)ccc21	-6	4	+	37	-96
CCOC(=O)c1[nH]c2cc3c(cc2c1NC(=O)CN1CCC(C)CC1)OCO3	-2	29	153*	6	-6
Cc1ccnc2ccc(-c3nc4ccccc4o3)cc12	1	17	76*	17	-18
CC(C)CN1C(=O)C[C@@]2(C(=O)N(C)c3ccc(NS(=O)(=O)C4CCCCC4)cc32)C1c1ccccc1 (stereo not given in full)	.	.	.	.	5
COCCNc1oc(COc2cccc(C)c2)nc1C#N	-1	10	5	5	2
CC(Oc1ccc2c3c(c(=O)oc2c1)CCC3)C(=O)NCc1ccccn1 (stereo not given)	11	2	15	3	-1
COCCCNC(=O)C[C@@H]1C(=O)N(CCc2ccc(Cl)cc2)C2=CCCCC[C@]21C(=O)OC	.	.	.	.	14
CCN1C(C)=C(C)S/C1=C1\SC(=S)N(NC(C)=O)C1=O	-10	6	-4	1	2
CCOC(=O)C1Nc2ccccc2C2C(O)C(O)CC12 (stereo not given)	-3	18	4	67	61*
CSc1ccc(C2C(C(=O)c3ccco3)=C(O)C(=O)N2c2nnc(SC)s2)cc1 (stereo not given)	187*	3	4	1	23

Assay outcomes (PubChem)
